An excerpt weighted towards active compounds, which were near 7.4% of everything screened.
SMN2 splice up: enhancers of SMN2 splice variant expression; HEK293 SMN2-luciferase splicing reporter, luminescence, 30-36 h; Potency, µM (series often up to 46.1 µM), usual class: activators; 210,000 tested, 2.8% active; AID 1458; also: nearly all actives have a fitted effect of over 55% in size
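HEK293 cells carry an SMN2 […]–luciferase reporter in which exon 7 inclusion puts luciferase in frame. Cells were plated 10-12 h before compound addition, then incubated 30-36 h at 37C. ONE-Glo luminescence was read; sodium butyrate at 4.5 mM final served as control.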
FLuc counter: counter-screen for miR-21 project: firefly luciferase inhibitors or activators; P08659; purified FLuc, Km substrates, luminescence inhibition; Potency, µM (highest dose often 57.5 µM), usual class: inhibitors; 360,000 tested, 6.9% active; also: nearly all actives have a fitted effect of over 55% in size
Target sequence (P08659 whole entry, looked up): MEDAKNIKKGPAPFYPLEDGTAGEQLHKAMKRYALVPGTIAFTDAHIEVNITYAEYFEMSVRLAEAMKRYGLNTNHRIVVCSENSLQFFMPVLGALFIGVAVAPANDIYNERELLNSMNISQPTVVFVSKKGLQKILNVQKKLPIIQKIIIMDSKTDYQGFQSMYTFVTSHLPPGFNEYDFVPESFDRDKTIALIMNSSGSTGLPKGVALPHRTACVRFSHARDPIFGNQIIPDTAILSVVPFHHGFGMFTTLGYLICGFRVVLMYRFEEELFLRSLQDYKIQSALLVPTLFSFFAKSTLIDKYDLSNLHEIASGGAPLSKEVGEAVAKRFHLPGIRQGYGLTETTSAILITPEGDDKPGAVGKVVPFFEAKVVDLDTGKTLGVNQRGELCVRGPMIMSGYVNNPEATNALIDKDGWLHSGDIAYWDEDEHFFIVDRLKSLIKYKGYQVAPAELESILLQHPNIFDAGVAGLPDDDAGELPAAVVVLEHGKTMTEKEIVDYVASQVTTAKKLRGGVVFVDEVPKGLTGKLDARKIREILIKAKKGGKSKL
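Purified P. pyralis luciferase, 10 nM final, with Km-level 10 uM D-luciferin and 10 uM ATP in 50 mM Tris acetate pH 7.5, 10 mM Mg acetate, 0.01% Tween-20, 0.05% BSA; 6-point qHTS titration about 60 µM downward; luminescence read.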
NPC1 prom act: NPC1 promoter activation | 320,000 tested, 2.4% active | Huh7 NPC1 promoter luciferase reporter, 24 h | Potency, µM (titrated, usually from 9.22 µM), most hits filed as activators | AID 485313; also: nearly all actives have a fitted effect of over 60% in size
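Readout is luciferase luminescence, reflecting NPC1 promoter activation in stably transfected Huh7 cells after 24 h compound exposure at 37 °C in reduced-serum medium with 10% FBS.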
Rab9 prom act: Rab9 promoter activation. Huh7 Rab9 promoter-luciferase reporter, luminescence, 24 h. Potency, µM (highest dose often 9.22 µM), most hits filed as activators. 320,000 tested, 2.8% active. AID 485297; also: nearly all actives have a fitted effect of over 60% in size
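Promoter activation is measured as luciferase luminescence in Huh7 cells stably transfected with a Rab9 promoter–luciferase construct, following 24 h compound exposure at 37 °C and 10 min reagent incubation at ambient temperature.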
ELG1 genotoxic: genotoxicity induction in ELG1-luciferase HEK293T cells. Potency, µM (highest dose often 46 µM), actives largely listed as activators. 330,000 tested, 1.3% active. HEK293T ELG1-luciferase reporter, luminescence, 16 h. AID 504466; also: nearly all actives have a fitted effect of over 60% in size
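Quantitative HTS format in 1536-well plates. HEK293T ELG1-luciferase reporter cells receive test compound and are incubated 16 hr at 37 °C, 5% CO2; ONE-Glo added, 30 min room temperature, then luminescence read.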
A number is an active result; – = inactive; ? = inconclusive; · = no result shown; [ ] = another dose, or the depositor's remark. Calls follow the shape of the dose curve; as a rule, active = well fitted curve in the direction sought with a large enough effect; inconclusive = small, poorly fitted or top-dose-only effect, or another doubt; inactive = no such curve, though single readings can be large; an effect the other way counts as inactive or inconclusive.

SMILES | SMN2 splice up | FLuc counter | NPC1 prom act | Rab9 prom act | ELG1 genotoxic
Cn1c(NC(=O)c2ccccc2NC(=O)C(C)(C)C)nc2ccccc21 | – | 26.9µM | – | – | –
CC(C)(C)C(=O)NC(=S)Nc1sc2c(c1C#N)CCCCC2 | – | ? | – | – | –
COc1ccccc1NC(=O)NC1CCCCCCC1 | · | 13µM | – | – | –
CCN(CC)C(=O)COc1ccc2oc(-c3ccco3)cc(=O)c2c1 | · | 15µM | – | – | –
CC1(C)Cc2c(sc(NC(=O)C(=O)N3CCCC3)c2C(=O)O)CO1 | · | – | – | – | –
COc1ccc(C(=O)OCC(=O)c2ccc3c(c2)NC(=O)CO3)cc1OC | · | · | · | · | –
CC(=O)c1ccc(NCC2COc3ccccc3O2)c([N+](=O)[O-])c1 (centres undefined) | 5.6µM | 17µM | 2.8µM | 1.1µM | ?
C=CCn1c(-c2cccs2)nc2nc3ccccc3nc21 | 2.82µM | 19µM | – | – | ?
COc1ccc(OC)c(C2CC(=O)Nc3ccc4ccccc4c32)c1 (centres undefined) | – | – | · | · | ·
Cc1[nH]n(C(N)=S)c(=O)c1N=Nc1cc(C(F)(F)F)ccc1Cl | · | – | – | –[1.84 µM] | –
O=C(NC1CCCC1)C1CCCN1C(=O)Nc1ccccc1 (centres undefined) | – | – | – | – | –
COc1ccc(Nc2ncnc3sc(-c4ccccc4)cc23)cc1OC | – | 12µM | – | – | –
CCc1ccc(Nc2nnc(SCC(=O)Nc3cccnc3Cl)s2)cc1 | · | 1.35µM | – | – | –
COc1ccc(-c2cn(CC3CCCCC3)nn2)cc1 | · | ? | 4µM | 2.8µM | ?
CCOc1ccccc1C(=O)N1CCN(CCc2ccccn2)CC1 | · | – | · | · | ·
CCOc1ccccc1CNC(=O)c1ccc(NC(=O)N2CCSc3ncccc32)cc1 | · | – | · | · | ·
Cc1c(C(=O)OCC(=O)N2C(C)CCCC2C)oc2ccccc12 (centres undefined) | · | 17µM | ? | ? | ?
Cc1cccnc1NC(=O)c1cc2ccccc2oc1=O | 20µM | 0.6µM | 1.8µM | 1µM | 2.1µM
COc1ccccc1CNC(=O)C1COc2ccccc2O1 (centres undefined) | ? | ? | – | – | 18.4µM
Cc1ccc(-c2nn3c(C)nnc3c3ccccc23)cc1S(=O)(=O)N(C)CCO | ? | – | – | – | 18µM
Cc1cc(C(=O)CSc2nnc(-c3ccco3)o2)c(C)n1-c1ccc2c(c1)OCCO2 | – | – | – | – | –
CC(=O)c1sc(NC(=O)c2cccc(C)c2)nc1C | 14µM | 6.7µM | 3.2µM | 2µM | 5.2µM
CCc1noc(C)c1C(=O)Nc1nc2c(F)cc(F)cc2s1 | · | 12µM | – | ? | –
COc1ccccc1NC(=O)CSc1nnc(CCNC(=O)c2ccc(C)cc2)n1C | · | 15µM | – | – | –
CC(C)N1CN=C(Nc2nc3ccccc3o2)NC1 | ? | ? | – | ? | –
SMILES | SMN2 splice up | FLuc counter | NPC1 prom act | Rab9 prom act | ELG1 genotoxic
O=C(Nc1cccnc1Cl)c1cc(-c2ccco2)on1 | – | 5.4µM | – | ? | 16µM
COc1ccc(CSc2nc3ccncc3n2Cc2nc(-c3ccc(OC)c(OC)c3)oc2C)cc1 | ? | 4.8µM | · | · | ·
COc1ccc(C(=O)O/N=C(\N)c2ccccc2Cl)cc1OC | · | ? | – | – | ?
COc1cc(/C=C2/SC(=O)NC2=O)ccc1OCc1ccccc1 | · | ? | – | – | –
CCOc1ccc2nc(NC(=O)c3cnccn3)sc2c1 | · | 1.5µM | 0.79µM | 0.25µM | ?
O=C1CCC(C(=O)Nc2cccc(Br)c2)N1 (centres undefined) | · | – | – | – | –
Cc1cc(N/N=C/c2ccccc2Br)nc2ccccc12 | – | 12µM | – | – | –
COc1ccc(C2=NS(=O)(=O)N(C)C(C(=O)N3CCCCC3C)=C2)cc1 (centres undefined) | · | – | – | – | –
Cc1cc(C(=O)COC(=O)c2ccccc2Br)c(C)n1CC1CCCO1 (centres undefined) | · | 0.107µM | – | – | ?
CCOC(=O)CSC1=NC(=O)/C(=C/c2ccc(Br)cc2)S1 | · | 15µM | – | – | ?
CC(=O)N[C@@H](CC(=O)O)C(=O)N[C@@H](CCC(=O)O)C(=O)O | – | · | · | · | ·
COCCn1c(-c2ccc(Br)cc2)nc2oc3cc(OC)ccc3c(=O)c2c1=O | · | – | – | – | –
Cc1[nH]n(-c2ccccc2)c(=O)c1N=Nc1ccc2c(c1)OCCO2 | 18µM | 6µM | ? | 4µM | ?
COc1ccccc1-c1c(C)nn2c(N)c(-c3ccc(Cl)cc3)cnc12 | · | ? | – | – | –
Clc1cccc(-n2ncc3c(N4CCCCC4)ncnc32)c1 | · | 0.426µM | · | · | ·
COC(=O)c1scc(-c2ccc(C)cc2)c1S(=O)(=O)N1CCN(c2ccccc2F)CC1 | · | – | · | · | ·
Cc1cnc(NC(=O)c2c(Cl)cnn2C)s1 | · | – | – | – | –
O=C(Nc1ccccc1)c1cc(-c2ccccc2Cl)no1 | ? | 0.757µM | ? | – | ?
O=C(Nc1ccc(N2CCCCC2)c(Cl)c1)c1ncn[nH]1 | · | 6µM | ? | – | ?
CC1CCCCN1C(=O)c1ccc(C(=O)c2ccccc2)cc1 (centres undefined) | · | · | · | · | –
CN(C(=O)COC(=O)CNC(=O)c1sc2ccccc2c1Cl)c1ccccc1 | – | ? | – | – | –
O=C(O)CCc1ccc(-c2ccc(Br)cc2)n1Cc1ccco1 | – | – | – | – | –
COc1cccc(CN(C)C(=O)COc2ccc(C(=O)c3ccc(Cl)cc3)cc2)c1OC | · | – | – | – | –
Cc1ccc(N=Nc2ccc3ccccc3c2O)cc1 | · | 0.24µM | 0.56µM | 2.5µM | ?
Oc1ccc2ccccc2c1CNc1ccc(Br)cc1 | · | – | – | – | –
SMILES | SMN2 splice up | FLuc counter | NPC1 prom act | Rab9 prom act | ELG1 genotoxic
Cc1ccoc1C(=O)Nc1ccc(CC(=O)O)cc1 | ? | 1.7µM | – | – | ?
Cc1ccccc1C(=O)OCc1cc(=O)n2nc(C(C)C)sc2n1 | · | 16.9µM | · | · | ·
O=C(CSc1nnc(-c2ccccc2F)o1)N1CCc2ccccc21 | – | – | · | · | ·
Cc1cc2occ(CC(=O)OCC(=O)Nc3sc4c(c3C#N)CCC(C)C4)c2cc1C (centres undefined) | – | ? | – | – | –
Cc1nc(NC(=O)c2ccccc2)sc1-c1csc(N)n1 | – | 9.5µM | ? | – | –
Cc1ccc(NC(=S)NC(=O)C2CC2)c(C)c1 | · | 15µM | ? | ? | 21µM
O=C(Nc1ccc(Cl)cc1Cl)c1cc2ccccc2o1 | · | 0.95µM | 1.4µM | 1.6µM | ?
CCC(=O)Nc1cccc(C(=O)OCC(=O)c2ccccc2Cl)c1 | – | 7.57µM | 3.16µM | ? | ?
C[C@H]1Cc2c(COc3ccccc3)nc3c(c2CO1)CN(C(=O)c1ccco1)CC3 | –[9.22 µM] | · | · | · | ·
CCOC(=O)c1noc2nc(C)n(CC(=O)NC(C)CC)c(=O)c12 (centres undefined) | · | – | · | · | ·
CC1=NN(c2cccc(F)c2)C(=O)/C1=C/c1ccc(N(C)C)cc1 | · | 5.4µM | – | – | –
CCOc1ccc(S(=O)(=O)NCCC(=O)OCC(=O)Nc2cc(C)on2)cc1 | · | – | – | – | –
CCc1ccc(-c2ccc(SCc3ccccn3)nn2)cc1 | ? | 8.5µM | 3.2µM | ? | ?
COc1cc(/C=C2/SC(=S)N(CCC(=O)Nc3ccccc3)C2=O)cc(OC)c1OC | · | – | – | – | –
CCS(=O)(=O)c1ccc2oc(Nc3ccc(C(C)(C)C)cc3)nc2c1 | – | – | – | – | –
Cc1cc(C(=O)COC(=O)c2nccnc2N)c(C)n1C | 11µM | 9.5µM | 3.2µM | 0.5µM | 6.5µM
O=C(Nc1cccc(Cl)c1)c1cnc[nH]1 | 11µM | – | 4µM | 4.5µM | ?

Screening results from PubChem.
